WRN inhibitor – inhibitors of human WRN helicase | Q14191 | WRN helicase unwinding, fluorescent forked duplex, kinetic | Potency, µM (highest dose often 114 µM), usual class: inhibitors | actives 0.46% (n = 360,000) | AID 651768; further: nearly all actives have a fitted effect of over 55% in size
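WRN at 20 nM final preincubated with compound 15 min at room temperature; reaction started with 100 nM fluorophore/quencher forked duplex oligonucleotide and 2 mM ATP final. Unwinding followed kinetically by red fluorescence (ex 525, em 598 nm).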
PI5P4Ka inh – inhibitors of human PI5P4K alpha. actives 1.2% (n = 330,000). max response, %. AID 652105. PI5P4Kalpha enzyme, ADP-Glo luminescence, 60 min; active compounds read low; active means max response of -50% or lower; inconclusive means between -30% and -50%; inactive means -30% or higher; further: value at the top dose of about 77 µM
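ADP-Glo luminescence end-point read after a 60 min room-temperature kinase reaction of PI5P4Kalpha plus substrate, initiated with ATP at 5 microM final. Buffer: 0.038 M HEPES pH 7.4, EGTA, 0.1% CHAPS, 5% DMSO.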
VDR inh – blocks the human vitamin D receptor; Potency, µM, actives largely listed as inhibitors; VDR-SRC2-3 peptide fluorescence polarization, 2 h; AID 504847; actives 0.93% (n = 400,000)
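Reagent solutions, kept cold and dark, are dispensed first; compounds are then pinned in at 23 nl, plates briefly spun, and incubated 2 h at ambient temperature. Inhibition of VDR–SRC2-3 peptide binding is read by fluorescence polarization.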
PLK1 PBD block – PLK1 (human) polo-box domain binding inhibition; Plk1 PBD binding of FITC phosphopeptide, fluorescence polarization; Potency, µM, usual class: inhibitors; actives 2.8% (n = 360,000); AID 720504; further: series mostly up to about 57 µM; nearly all actives have a fitted effect of over 65% in size
Target sequence (P53350 whole entry, looked up, the tested form may be a part): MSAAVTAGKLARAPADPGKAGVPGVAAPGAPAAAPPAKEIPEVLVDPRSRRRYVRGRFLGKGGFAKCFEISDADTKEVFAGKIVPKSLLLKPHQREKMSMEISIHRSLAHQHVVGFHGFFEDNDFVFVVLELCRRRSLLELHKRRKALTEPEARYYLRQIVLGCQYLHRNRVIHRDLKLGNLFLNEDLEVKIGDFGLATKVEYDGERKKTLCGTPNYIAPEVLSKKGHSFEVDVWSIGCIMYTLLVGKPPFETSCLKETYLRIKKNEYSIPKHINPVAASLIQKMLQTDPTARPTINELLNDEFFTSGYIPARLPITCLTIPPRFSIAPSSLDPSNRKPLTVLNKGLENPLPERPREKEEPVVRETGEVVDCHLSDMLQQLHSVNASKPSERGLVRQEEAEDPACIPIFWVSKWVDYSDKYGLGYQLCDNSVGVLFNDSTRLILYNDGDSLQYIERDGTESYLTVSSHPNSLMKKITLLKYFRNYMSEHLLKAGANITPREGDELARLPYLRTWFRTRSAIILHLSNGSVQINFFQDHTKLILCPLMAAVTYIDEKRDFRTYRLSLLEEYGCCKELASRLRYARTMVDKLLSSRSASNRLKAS
TCR act – T cell receptor activation; 330,000 tested, under 10 active; primary human leukocytes, anti-CD3, IL-2 HTRF, 48 h; Potency, µM (highest dose often 9.22 µM), actives largely listed as activators; AID 504894
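Human primary leukocytes + a-CD3 beads + cpd, 48 hr; IL-2 in supernatant by HTRF (ex 320nm / em 665nm). No co-stimulatory signal supplied.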
FEN1 inhibitor – inhibitors of human flap endonuclease 1; AID 588795; actives 0.35% (n = 390,000); Recombinant FEN1 flap cleavage, fluorescence, 15 min; Potency, µM (series often up to 114 µM), most hits filed as inhibitors; further: nearly all actives have a fitted effect of over 65% in size
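With each library titrated from low to high concentration, compounds met 10 nM FEN1 for 15 min at room temperature before 50 nM substrate was added; readings at 0 and 15 min fed four-parameter Hill curve fits.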
Numbers stand for hits; i = inactive; ? = inconclusive; nt = no result shown. Rows were chosen to be rich in hits. Some 3.7% of all compounds tested hit in one or more screens of this group. Unless noted, the call rests on the fitted dose curve; in most records, active means well fitted curve in the direction sought with a large enough effect; inconclusive means small, poorly fitted or top-dose-only effect, or another doubt; inactive means no such curve, though single readings can be large; an effect the other way counts as inactive or inconclusive.

SMILES	WRN inhibitor	PI5P4Ka inh	VDR inh	PLK1 PBD block	TCR act	FEN1 inhibitor
CC(C)(C)NC(=O)C(c1ccc(C(F)(F)F)cc1)n1c(=O)c(-c2ccco2)nc2ccccc21 (centres undefined)	i	-64	nt	i	nt	nt
COc1cccc2c1C(=O)c1c(O)c3c(c(O)c1C2=O)C[C@](O)(C(=O)CO)C[C@H]3O[C@@H]1C[C@H](N)[C@H](O)[C@H](C)O1	nt	nt	i	nt	nt	nt
O=C(O)c1cccc(S(=O)(=O)NCCc2ccccc2)c1	i	i	i	30µM	i	i
O=S1(=O)CC(O)C(NCc2ccco2)C1 (centres undefined)	i	i	?	i	i	i
COc1ccc(NC2=CC(c3ccc(F)cc3)N(c3ccc(OC)cc3)C2=O)cc1 (centres undefined)	i	i	i	i	i	i
COc1ccc(C(=O)NCc2ccc3c(c2)OCO3)c(OC)c1	i	i	?	27µM	nt	i
COc1ccc(-n2c(Cn3nnc4ccccc43)n[nH]c2=S)cc1	i	i	i	i	i	i
Cc1cc(C(=O)NNC(=O)/C=C/c2ccco2)c(C)o1	?	?	?	23.8µM	i	?
Cc1ccc(O)c(CP(=O)(c2ccccc2)c2ccccc2)c1	i	i	i	i	i	i
O=C(Cc1cccc2ccccc12)NC(NC(=S)Nc1ccccc1Cl)C(Cl)(Cl)Cl (centres undefined)	i	i	?	24µM	i	i
CCCCOc1ccc(C2(C)NC(=O)NC2=O)cc1 (centres undefined)	?	i	25.1µM	7.52µM	i	i
O=C(c1ccccc1)c1coc2ccc(O)c(CN3CCOCC3)c12	i	i	i	21µM	i	i
C[C@H](NC(=O)Cc1ccccc1)C(=O)N1CCC2(CC1)NCCc1[nH]cnc12	i	i	i	27µM	i	i
O=C(CSc1ncccc1C(=O)O)Nc1ccc2c(c1)OCCO2	i	-52	i	i	i	i
CCn1c(=O)cc(SCC(=O)NCc2ccc(Cl)cc2)c2ccccc21	nt	nt	i	nt	nt	i
COc1ccc(OC)c(CCNC(=O)CSc2ccsc2[N+](=O)[O-])c1	i	-55.3	i	i	i	i
O=C(O)C(Oc1ccc2ccc(=O)oc2c1)c1ccccc1 (centres undefined)	nt	nt	i	nt	nt	nt
Oc1ccc(N=Cc2ccc(O)c(O)c2)cc1	32µM	-79	?	21µM	i	?
CCCCCCC[n+]1c(/C=C/c2ccc(N(C)C)cc2)sc2ccccc21	nt	nt	nt	nt	nt	35µM
CNc1c(Br)cc(/C=C2\C=C(C(O)c3cc(Br)c(NC)c(Br)c3)c3ccccc32)cc1Br (centres undefined)	nt	nt	nt	nt	nt	i
O=[N+]([O-])c1ccc(O/N=[N+](\[O-])N2CCCCC2)c([N+](=O)[O-])c1	nt	nt	nt	nt	nt	i
CCCCCn1c(NC(=O)c2ccco2)c(S(=O)(=O)c2ccc(C)cc2)c2nc3ccccc3nc21	i	nt	?	21µM	i	i
O=C(Cc1ccccc1)NCC(=O)Nc1cc(Cl)ccc1Cl	i	i	?	27µM	i	i
O=C(NNc1nc2c(F)cccc2s1)C1COc2ccccc2O1 (centres undefined)	i	i	i	i	i	i
CC1CCN(c2ccc(S(=O)(=O)N3CCC(C)CC3)cc2N)CC1	i	i	i	i	i	i
SMILES	WRN inhibitor	PI5P4Ka inh	VDR inh	PLK1 PBD block	TCR act	FEN1 inhibitor
CCc1ccc(OC2=NS(=O)(=O)c3ccccc32)cc1	i	i	i	12µM	i	i
C(=C\c1ccc2ccccc2n1)/c1ccccc1	i	i	i	i	i	i
COC(=O)c1sc2ccccc2c1S(=O)(=O)N1CCN(c2ccc(C(C)=O)cc2)CC1	nt	nt	i	nt	nt	i
O=C(Nc1ccc(Br)cc1)N1CCCCCCC1	i	i	i	i	i	i
COc1ccc(NC(=O)C(CC(=O)O)C(C)c2ccccc2)cc1 (centres undefined)	i	i	?	9.5µM	i	i
O=c1oc2ccccc2cc1-c1nc2c(s1)CCc1ccccc1-2	i	i	i	15µM	i	i
